Compound activity deposited in PubChem BioAssay by several laboratories.
CD11b adhes enh = enhancers of CD11b/CD18 adhesion to fibrinogen, primary screen, K562 cells, luminescence; ATPlite luminescence; activation, % at 10 µM; 93,000 tested, 0.07% active; AID 1499, 2009;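 active = 10 µM primary screen giving 50% or more activity, confirmed by 40% or more on retest at that dose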
Target sequence (P05107 whole entry, looked up, other chains not shown): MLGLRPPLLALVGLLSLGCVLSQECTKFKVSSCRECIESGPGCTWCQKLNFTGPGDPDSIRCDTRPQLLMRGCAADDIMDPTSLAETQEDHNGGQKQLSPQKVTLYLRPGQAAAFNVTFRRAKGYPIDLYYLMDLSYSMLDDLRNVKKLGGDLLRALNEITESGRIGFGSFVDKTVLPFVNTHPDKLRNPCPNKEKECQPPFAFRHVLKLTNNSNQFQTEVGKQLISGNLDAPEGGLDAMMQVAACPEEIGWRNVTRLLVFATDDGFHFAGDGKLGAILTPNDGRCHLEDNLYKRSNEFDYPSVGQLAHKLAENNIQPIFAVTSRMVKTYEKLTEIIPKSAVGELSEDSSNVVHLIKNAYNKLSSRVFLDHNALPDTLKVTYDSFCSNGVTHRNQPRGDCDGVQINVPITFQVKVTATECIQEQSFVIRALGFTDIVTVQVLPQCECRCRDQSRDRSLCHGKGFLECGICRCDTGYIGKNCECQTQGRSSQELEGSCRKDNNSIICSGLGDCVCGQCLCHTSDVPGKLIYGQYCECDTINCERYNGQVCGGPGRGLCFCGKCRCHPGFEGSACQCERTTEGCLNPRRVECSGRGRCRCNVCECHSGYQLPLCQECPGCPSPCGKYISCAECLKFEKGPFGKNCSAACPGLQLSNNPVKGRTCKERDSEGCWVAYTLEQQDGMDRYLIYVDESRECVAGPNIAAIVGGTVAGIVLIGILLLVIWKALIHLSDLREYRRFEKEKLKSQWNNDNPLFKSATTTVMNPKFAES
MRP reversal = reversal of MRP1-mediated doxorubicin resistance, primary screen, H69AR cells, doxorubicin co-treatment | AID 602, 2007 | differential viability (reversal), % at 10 µM | 85,000 tested, 0.04% active | H69AR cells + 2 uM doxorubicin, CellTiter-Glo, 72 h;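 active = viability drop by adding the cancer drug above about 55%, with treated viability meeting a 40% cutoff, limit read from the data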;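 also: larger differential means the compound sensitizes cells more to doxorubicin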
Mac1 fbg inh = inhibitors of CD11b/CD18 adhesion to fibrinogen, primary screen, K562 cells, luminescence. Integrin beta-2 (Homo sapiens) + Integrin alpha-M (Homo sapiens), P05107+P11215. ATPlite luminescence; Mn2+ added to activate the integrin. inhibition, % at 10 µM. 93,000 tested, 0.54% active. AID 1497, 2009;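 active = primary inhibition of 50% or more at 10 µM, then 40% or more on retest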
Phagocytosis inh = inhibitors of macrophage phagocytosis, primary screen, imaging, J774A.1 cells, IgG beads | J774A.1 macrophage IgG-bead phagocytosis | inhibition, % at 5 µM | 110,000 tested, 0.07% active | AID 1029, 2008;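 active = inhibition above the mean of the plate negative controls plus 5 SD, cut at about 13% in these data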;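 also: phagocytic index as fraction of beads internalized from green versus red external bead signal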
MRP-1 activ = H69AR viability gain despite doxorubicin, primary screen, MRP-1 activator project, H69AR cells, CellTiter-Glo. 140,000 tested, 0.61% active. viability rescue. viability increase, % at 10 µM;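 active = viability gain under doxorubicin at or above a set limit, the compound median plus 3 SD, cut at about 4.7% in these data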;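 also: MRP-1 overexpressing cells given doxorubicin 25 µM after compound pretreatment; 18-22 h compound pretreatment then 72 h with doxorubicin before readout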
SDO1 yeast rescue = growth rescue of sdo1-depleted yeast, primary screen, S. cerevisiae, bone marrow failure model. z-score at 10 µM. S. cerevisiae sdo1-depleted JHY4D growth rescue, OD600 30 h; stronger effect = higher value; pdr5 snq2 efflux-pump mutant strain. 140,000 tested, 0.21% active. AID 817, 2007;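 active = z-score above 3 at both the 24 hr and the 30 hr optical density reads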
Large screens that a line does not name were inactive; [ ] = another dose, or the depositor's remark. The list is not random: actives were taken first. Their share in the collection is about 1.3%.

Cc1noc(C)c1COc1ccc(C(=O)OCC(=O)NC23CC4CC(CC(C4)C2)C3)cc1	Mac1 fbg inh 56
COc1ccc2cc(-c3cc(C(=O)O)c4ccccc4n3)ccc2c1	MRP-1 activ 6.5 (no result: CD11b adhes enh, MRP reversal, Mac1 fbg inh, Phagocytosis inh)
O=C(NC(=S)Nc1ccccc1N1CCOCC1)c1ccc(-c2cccc(Cl)c2)o1	MRP-1 activ 5.2 (no result: MRP reversal)
O=C(Cc1ccc(Br)cc1)c1ccc(O)cc1O	Mac1 fbg inh 78 (no result: MRP reversal)
O=c1oc2ccccc2cc1N1CCOCC1	none (no result: CD11b adhes enh, MRP reversal, Mac1 fbg inh)
O=C(COc1ccc(Br)cc1)c1ccc2c(c1)CCCC2	MRP-1 activ 5.1 (no result: CD11b adhes enh, MRP reversal, Mac1 fbg inh, Phagocytosis inh)
COc1ccc(CCN2C(=O)CS/C2=N/NC(=O)c2ccccc2F)cc1OC	none (no result: CD11b adhes enh, MRP reversal, Mac1 fbg inh)
CCOc1ccc(C(C)=O)cc1N1C(=O)C2C3C=CC(C3)C2C1=O (configuration not stated)	none
CCn1c(SC(=O)NC2CCCCC2)nnc1-c1cccs1	none (no result: MRP reversal)
c1ccc(N2CCN(c3nc(-c4ccccn4)nc4ccccc34)CC2)cc1	none (no result: MRP reversal)
COc1ccc(S(=O)(=O)Nc2ccc(N(C)C(C)=O)cc2)cc1	Phagocytosis inh 192.0
N#Cc1nc(-c2cccc3ccccc23)oc1N1CCCCC1	none
COC(=O)CN1C(=S)N(c2ccc(Cl)cc2)C(=O)C1CC(=O)Nc1ccc(F)cc1 (configuration not stated)	none (no result: MRP reversal)
CSc1cccc(NS(=O)(=O)c2cccc3nsnc23)c1	none
CC(=O)Nc1nc(C)c(Oc2ccc(Cl)cc2Cl)c(=O)[nH]1	MRP-1 activ 32
CCOC(=O)/C(=N\Nc1ccccc1Cl)N1CCN(C)CC1	none (no result: MRP reversal)
CC1CCc2c(sc(Nc3nc4c(F)cccc4s3)c2C(N)=O)C1 (configuration not stated)	none (no result: MRP reversal)
CC12CCC(C(=O)n3c1nc1ccccc13)C2(C)C (configuration not stated)	none
COc1ccc(C(c2nnnn2Cc2cccs2)N2CCN(c3ccccc3F)CC2)cc1 (configuration not stated)	none
COc1ccc(N2CC(O)=C(c3n(C)c4ccccc4[n+]3C)C2=N)cc1	none
CCc1ccc(N2CC(C(=O)Nc3cc(C)ccc3F)CC2=O)cc1 (configuration not stated)	none
COc1cccc(Nc2ncc(C(=O)O)c3ccccc23)c1	MRP-1 activ 5.1 (no result: CD11b adhes enh, Mac1 fbg inh, Phagocytosis inh)
Cc1nc([N+](=O)[O-])c(Br)n1CC(=O)c1ccc2ccccc2c1	Phagocytosis inh active
C/C(=C\C(=O)c1ccc(Br)cc1)NCc1ccccc1	none
Cc1ccc(C2C(/C=C3/SC(=S)NC3=O)=C(c3cccs3)Oc3ccccc32)cc1 (configuration not stated)	Mac1 fbg inh 78
CCOC(=O)c1c(NC(=O)CSc2ncn[nH]2)sc(C)c1C	MRP-1 activ 15
CCOC(=O)c1c(NC(=O)CSc2nc3ccccc3s2)sc(C)c1C	none (no result: MRP reversal)
CCOC(=O)Cc1csc(NS(=O)(=O)c2ccccc2)n1	none (no result: CD11b adhes enh, MRP reversal, Mac1 fbg inh, Phagocytosis inh)
COc1ccc(/C=N/Nc2nnc(-c3ccccc3)c(=O)[nH]2)cc1	none (no result: CD11b adhes enh, MRP reversal, Mac1 fbg inh)
c1coc(CNc2nc3nonc3nc2NCc2ccco2)c1	Mac1 fbg inh 62 (no result: MRP reversal)
O=C(CN1C(=O)S/C(=C\c2ccc(Cl)cc2)C1=O)NNC(=O)c1ccccc1O	MRP-1 activ 7.7 (no result: CD11b adhes enh, MRP reversal, Mac1 fbg inh, Phagocytosis inh)
Cc1ccccc1NC(=O)CC1SC(=O)N(c2ccccc2)C1=O (configuration not stated)	MRP-1 activ 5.4 (no result: Phagocytosis inh)
COc1ccccc1N1CCN(C(=O)c2cc3c(s2)CCC3)CC1	CD11b adhes enh 70 (no result: Phagocytosis inh)
CCN(C(=O)CN1C=NS(=O)(=O)c2ccccc21)c1ccccc1	none (no result: CD11b adhes enh, MRP reversal, Mac1 fbg inh)
Cc1ccc(Cn2c(SCC(=O)N/N=C/c3ccc(C)o3)nc3ccccc32)cc1	MRP-1 activ 4.7 (no result: MRP reversal, Phagocytosis inh)
Cc1ccc(CN(Cc2ccco2)S(=O)(=O)c2ccc(S(=O)(=O)NCC3CCCO3)cc2)cc1 (configuration not stated)	none (no result: CD11b adhes enh, MRP reversal, Mac1 fbg inh)
COC(=O)/C(=C(/F)Sc1cc(C)c(O)c(C)c1)C(F)(F)F	Mac1 fbg inh 55
CCC(=O)c1ccc(OCC(O)CN2CCN(C(c3ccccc3)c3ccccc3)CC2)cc1 (configuration not stated)	none (no result: CD11b adhes enh, Mac1 fbg inh, Phagocytosis inh)
Cc1ccc(S(=O)(=O)CC2CSc3nc4ccccc4n32)cc1 (configuration not stated)	Mac1 fbg inh 93 (no result: MRP reversal)
C=CCNc1ncnc2c1[nH]c1ccc(Cl)cc12	Mac1 fbg inh 87
COc1ccc(OC)c2[nH]c(=O)c(CCNC(=O)C(C)C)cc12	none
CC(C)Oc1ccc(CSC(=N)N)cc1	MRP-1 activ 7.9 (no result: CD11b adhes enh, MRP reversal, Mac1 fbg inh, Phagocytosis inh)
COC(=O)C1=C(C)NC(C)=C(C(=O)OC)C1c1ccccc1OCc1c(C)no[n+]1[O-]	MRP-1 activ 9.0
Cc1c(NC(=O)COC(=O)C(c2ccc(Cl)cc2)C(C)C)c(=O)n(-c2ccccc2)n1C (configuration not stated)	none (no result: MRP reversal)
CC(=O)c1c(N2CCCCC2)nc(=S)n(Cc2ccccc2)c1C	Mac1 fbg inh 52 (no result: MRP reversal, Phagocytosis inh)
COc1ccc([C@H]2[C@H](C(=O)C(C)(C)C)N3N=Cc4ccccc4C3[C@]23N=C(c2ccccc2)OC3=O)cc1OC (some centres not stated)	CD11b adhes enh 91
N#Cc1c(-c2ccccc2)nc(-c2ccccc2)[nH]c1=O	Mac1 fbg inh 52 (no result: MRP reversal)
C/C(=N\NC(=O)c1ccc(Cn2cc([N+](=O)[O-])cn2)o1)c1cccc(NC(=O)c2cccnc2)c1	MRP-1 activ 20 (no result: CD11b adhes enh, MRP reversal, Mac1 fbg inh)
O=C(/C=C/c1ccccc1)c1cc(Br)ccc(=O)c1O	Mac1 fbg inh 88.0 (no result: MRP reversal)
O=c1c(-c2nnc(SCc3ccc(Cl)cc3)o2)cccn1Cc1ccccc1	MRP-1 activ 5.4 (no result: CD11b adhes enh, MRP reversal, Mac1 fbg inh, Phagocytosis inh)
O=C(NCc1ccccn1)c1cn(CCc2ccccc2)nn1	MRP reversal 57
CS(=O)(=O)N1CCCC(C(=O)NC2CCCCCCC2)C1 (configuration not stated)	none (no result: CD11b adhes enh, Mac1 fbg inh)
CCCCCOc1ccc(Br)cc1/C(C)=N/NC1=NCCN1	none (no result: CD11b adhes enh, Mac1 fbg inh, Phagocytosis inh)
CC(=O)/C(C#N)=C1\NC(=O)C(Cc2ccccc2Cl)S1 (configuration not stated)	none (no result: CD11b adhes enh, Mac1 fbg inh, Phagocytosis inh)
COc1ccccc1Oc1ccc(S(=O)(=O)NCc2ccccn2)cc1	Mac1 fbg inh 68
C=CCn1c(=O)c2c(C)c(C)sc2n2c(Nc3ccc(OC)cc3)nnc12	MRP-1 activ 7.7
CCN(CC)S(=O)(=O)c1cc(C(=O)Nc2ccncc2)ccc1Cl	none (no result: CD11b adhes enh, Mac1 fbg inh, Phagocytosis inh)
COc1ccc(-c2nc(-c3cccc(C)c3)no2)cc1OC	MRP-1 activ 5.5 (no result: CD11b adhes enh, Mac1 fbg inh, Phagocytosis inh)
N#C/C(=N/Nc1ccccc1F)C(=N)N1CCOCC1	MRP-1 activ 8.1 (no result: MRP reversal, Phagocytosis inh)
COc1ccc(NC(=O)CC2C(=O)N(c3ccc(Cl)cc3)C(=S)N2NC(=O)c2cccc(F)c2)cc1 (configuration not stated)	MRP-1 activ 5.1 (no result: CD11b adhes enh, MRP reversal, Mac1 fbg inh, Phagocytosis inh)
Cc1nn(Cc2c(F)c(F)c(F)c(F)c2F)c(C)c1NC(=O)c1ccc(COc2ccccc2Cl)o1	none (no result: CD11b adhes enh, MRP reversal, Mac1 fbg inh, Phagocytosis inh)
